Source: the supplement of paper PMC6555819

Tests used:
Assay in all cases: PBM binding z-score (relative to random genomic background probes); higher = stronger binding; sequences stand for … in GC…GCGATTGACAGCGTAGAATGAAGG
[1] = system: FXR:RXRa (NR concentration 270 nM, RXRa partner concentration 90 nM)
Procedure, shortened: (§1)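 Binding z-scores were set against random background probes. The data came from custom Agilent 4×180K protein-binding microarrays carrying double-stranded probes with 34-nt variable regions, incubated 1 h with ligand-free nuclear receptor dimers. Partner-specific antibodies detected binding, and scanned fluorescence was regression-normalized.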

[2] = system: LXRa:RXRa (NR concentration 270 nM, RXRa partner concentration 90 nM)
Procedure, shortened: as §1

[3] = system: LXRa homodimer (NR concentration 270 nM)
Procedure, shortened: as §1

[4] = system: LXRb:RXRa (NR concentration 270 nM, RXRa partner concentration 90 nM)
Procedure, shortened: as §1

[5] = system: LXRb homodimer (NR concentration 270 nM)
Procedure, shortened: as §1

[6] = system: PPARa:RXRa (NR concentration 270 nM, RXRa partner concentration 90 nM)
Procedure, shortened: as §1

[7] = system: PPARg:RXRa (NR concentration 180 nM, RXRa partner concentration 90 nM)
Procedure, shortened: as §1

[8] = system: PPARg:RXRa 270nM:90nM, anti-RXR (NR concentration 270 nM, RXRa partner concentration 90 nM)
Procedure, shortened: as §1

[9] = system: PPARg:RXRa 30nM:10nM, anti-RXR (NR concentration 30 nM, RXRa partner concentration 10 nM)
Procedure, shortened: as §1

[10] = system: PPARg:RXRa 90nM:30nM, anti-RXR (NR concentration 90 nM, RXRa partner concentration 30 nM)
Procedure, shortened: as §1

[11] = system: PPARg:RXRa DBDmut IVT, anti-RXR (DBD mutation: RXRa K156A/R161A, NR concentration 270 nM, RXRa partner concentration 90 nM)
Procedure, shortened: as §1

[12] = system: PPARg:RXRa IVT, anti-PPARg (NR concentration 270 nM, RXRa partner concentration 90 nM)
Procedure, shortened: as §1

[13] = system: PPARg DBDmut:RXRa IVT, anti-PPARg (DBD mutation: PPARg1 K132A/R137A, NR concentration 270 nM, RXRa partner concentration 90 nM)
Procedure, shortened: as §1

[14] = system: PPARg DBDmut IVT, anti-PPARg (DBD mutation: PPARg1 K132A/R137A, NR concentration 270 nM)
Procedure, shortened: as §1

[15] = system: PPARg homodimer (NR concentration 180 nM)
Procedure, shortened: as §1

[16] = system: PXR:RXRa (NR concentration 270 nM, RXRa partner concentration 90 nM)
Procedure, shortened: as §1

[17] = system: PXR homodimer (NR concentration 270 nM)
Procedure, shortened: as §1

[18] = system: RARa:RXR (NR concentration 270 nM, RXRa partner concentration 90 nM)
Procedure, shortened: as §1

[19] = system: RARa homodimer (NR concentration 270 nM)
Procedure, shortened: as §1

[20] = system: RARb:RXRa (NR concentration 270 nM, RXRa partner concentration 90 nM)
Procedure, shortened: as §1

| Sequence | PBM binding z-score [1] | PBM binding z-score [2] | PBM binding z-score [3] | PBM binding z-score [4] | PBM binding z-score [5] | PBM binding z-score [6] | PBM binding z-score [7] | PBM binding z-score [8] | PBM binding z-score [9] | PBM binding z-score [10] | PBM binding z-score [11] | PBM binding z-score [12] | PBM binding z-score [13] | PBM binding z-score [14] | PBM binding z-score [15] | PBM binding z-score [16] | PBM binding z-score [17] | PBM binding z-score [18] | PBM binding z-score [19] | PBM binding z-score [20] |
| --- | --- | --- | --- | --- | --- | --- | --- | --- | --- | --- | --- | --- | --- | --- | --- | --- | --- | --- | --- | --- |
| GCTAGCAGGCCATTTGGGTCACCCAATGACGGGC | 0.339 | -0.142 | -0.557 | 0.0231 | -1.02 | 1.67 | 0.947 | 0.784 | -0.28 | 0.167 | 1.07 | 2.71 | -0.843 | -0.885 | -0.136 | 0.692 | 0.0143 | 1.02 | -0.844 | 1.62 |
| CCTTACGGGTCACTCCAGGTTATGGCATCGGAGT | 4.99 | 7.21 | 1.54 | 4.4 | -0.0375 | 4.24 | 3.15 | 3.76 | 0.907 | 2.67 | 2.6 | 3.76 | -0.451 | -0.505 | 1.71 | 4.55 | 0.182 | 3.46 | 0.437 | 3.78 |
| ATCGAAAGGTCGTGAGGTGATTATACAGAAAGGC | 5.04 | 4.01 | 0.374 | 3.36 | 0.471 | 4.92 | 4.09 | 4.21 | 1.66 | 2.92 | 0.336 | 1.93 | 1.12 | 1.16 | 1.42 | 3.14 | 0.165 | 3.89 | 0.608 | 4.08 |
| TAGCCTAGGTCATTCAGGGGCCCGTATAGAAAGC | 4.76 | 3.93 | 0.791 | 2.54 | 0.963 | 3.52 | 1.99 | 2.34 | 0.359 | 1.44 | 1.73 | 2.64 | 0.467 | 0.786 | 1.25 | 2.01 | -0.334 | 2.84 | -0.527 | 3.47 |
| GTACCAAGGTGAATAGTTCGTTGATGAGTAGGCG | 0.539 | 0.334 | -0.116 | 0.214 | -0.29 | 1.24 | 0.857 | 1.06 | -0.033 | 0.842 | 1.57 | 1.94 | 0.321 | 0.393 | 0.906 | 0.39 | 0.918 | 0.576 | 0.742 | 1.94 |
| CAAACTAGGTCACCGGAAGGGCAAAGTCCGCATG | 4.22 | 3.85 | 0.736 | 2.88 | 0.171 | 5.16 | 8.84 | 6.95 | 4.85 | 6.67 | 8.45 | 8.73 | 1.66 | 1.37 | 1.44 | 3.29 | 0.241 | 3.92 | 0.698 | 4.47 |
| TAACCAAGGTGAAAGGTCGTTGATGCACGCCTTG | 3.72 | 3.34 | 0.422 | 2.69 | 0.0179 | 5.18 | 8.43 | 8.06 | 8.2 | 8.96 | 2.51 | 4.83 | 0.621 | 0.876 | 2.72 | 4.25 | 0.689 | 6.11 | 0.504 | 3.15 |
| CAAACTAGGTCACAGAGCTCAAAGTCCGTGCGTA | 4.29 | 3.18 | 0.278 | 2.01 | 0.231 | 5.45 | 8.88 | 7.47 | 5.2 | 7.26 | 8.61 | 8.86 | 3.69 | 1.2 | 1.74 | 1.81 | -0.0569 | 2.68 | 0.446 | 4.13 |
| TCTGCTAGGTCAGTTAGTCAGCTAACGAGCTGCC | 0.761 | 0.452 | -0.662 | 0.131 | -0.11 | 0.983 | -0.0973 | 1.33 | 1.2 | 1.46 | 2.31 | 2.39 | 0.967 | 0.0395 | -0.199 | 0.00438 | -0.871 | 0.377 | -0.653 | 2.89 |
| ATCACTAGGTAAAGATAGTTCAGTGAATGCAAAT | 0.213 | 3.82 | 0.581 | 0.654 | 0.171 | 0.991 | 1.13 | 0.685 | 0.585 | 0.404 | 3.21 | 2.54 | 1.22 | 1.14 | 0.795 | 1.02 | 0.598 | 0.654 | 1.19 | 0.635 |
| CCAACTGGGCCAAAGGTCATTGATTCCAATGCTC | 4.93 | 4.78 | 3.93 | 4.85 | 0.383 | 6.66 | 12.4 | 10.4 | 10.8 | 11.4 | 5.49 | 7 | 0.378 | 1.89 | 3.57 | 5.33 | 1.49 | 6.04 | 0.958 | 4.35 |
| TCTATTAGCTGATTAGGGCAACCGAAACAGCGGA | 0.113 | -0.201 | -0.333 | -0.12 | -0.075 | 0.627 | -0.00749 | 1.41 | 2.86 | 2.13 | 1.49 | 1.49 | 0.731 | 0.319 | -0.183 | -0.0443 | -0.871 | 0.252 | -0.337 | 0.444 |
| CGTCCAAGGTCAGGGTCAGTGAAAGAGACTCGAA | 6.11 | 3.93 | -0.0372 | 3.66 | 0.128 | 5.11 | 4.59 | 4.52 | 1.28 | 2.98 | 2.17 | 3.09 | 0.335 | -0.416 | 2.66 | 3.7 | 0.71 | 4.22 | 1.34 | 5.2 |
